# D2 PAM-1 = positive allosteric modulators of human D2 dopamine receptor; P14416; HEK293 T-REx D2, calcium flux, EC20 dopamine potentiation; potentiation, % at 10 µM; actives 0.34% (n = 340,000); AID 485347;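 active = potentiation over 3 SD above the plate norm, cut at about 30% in these data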
#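 Potentiation of an EC20 dopamine calcium response is measured in a force-coupled, tetracycline-inducible Hek293 Trex D2 line. Compound-only kinetic reads over 180 s flag agonists before dopamine addition.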
# D2 antagonist = antagonists of human D2 dopamine receptor; P14416; HEK293 TREx D2 cells, calcium flux, dopamine EC80; inhibition, % at 10 µM; actives 2% (n = 340,000); in the data active = inhibition above about 30%; inactive = below that, where a call was filed
#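 HEK293 T-REx D2 cells, tet-induced, calcium dye no-wash. Cpd pintool add, 180 s kinetic, then EC80 DA, 180 s kinetic. Ca flux read.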
# B2AR arrestin = agonists driving beta-arrestin recruitment to human beta2-adrenergic receptor | AID 492947 | P07550 | beta-arrestin recruitment to beta2AR, cell-based reporter | actives 0.02% (n = 330,000) | Potency, µM (doses to about 46.1 µM), most hits filed as activators; active = well fitted activation curve with a large enough effect; inconclusive = small, poorly fitted or top-dose-only effect; note: nearly all actives have a fitted effect of over 65% in size
# Target sequence (P07550 whole entry, looked up): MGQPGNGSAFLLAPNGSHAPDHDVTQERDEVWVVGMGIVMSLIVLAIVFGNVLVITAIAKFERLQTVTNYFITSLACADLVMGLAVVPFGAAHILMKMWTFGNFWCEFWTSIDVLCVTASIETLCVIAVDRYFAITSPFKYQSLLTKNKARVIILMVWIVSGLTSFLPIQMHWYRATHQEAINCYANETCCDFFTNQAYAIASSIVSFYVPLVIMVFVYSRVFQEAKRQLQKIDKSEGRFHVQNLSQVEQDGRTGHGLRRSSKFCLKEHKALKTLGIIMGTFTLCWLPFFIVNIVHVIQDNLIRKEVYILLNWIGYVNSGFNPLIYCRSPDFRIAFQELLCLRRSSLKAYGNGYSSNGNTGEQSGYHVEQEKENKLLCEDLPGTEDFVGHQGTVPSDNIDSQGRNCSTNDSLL
# D2 ag-1 = activates the human D2 dopamine receptor; P14416; HEK293 T-REx D2 cells, calcium flux agonist mode; activation, % at 2 µM; actives 0.53% (n = 340,000); AID 485358;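 active = activation over 3 SD above normal in the single-dose calcium agonist read, cut at about 30% in these data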
#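 Calcium-flux readout, 1 cycle/sec over 180 s following compound pin transfer, in inducible HEK293 Trex D2 cells (force-coupled); dopamine controls included. Positive calcium responses during this window marked compounds as potential agonists.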
# D2 PAM-2 = positive allosteric modulators of human D2 dopamine receptor; potentiation, % (concentration not given with the values); AID 624464; DiscoveRx D2 beta-arrestin cells, luminescence, 90 min; 100% = 57 uM dopamine signal; P14416; actives 0.23% (n = 360,000); in the data active = potentiation above about 50%; inconclusive = mostly about 30% to 49%
#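 PathHunter D2 cells, attached overnight at 37 deg C, received compound in DMSO plus dopamine at EC20 (50 nM final) for 90 min at 37 deg C. Beta-arrestin recruitment was read as luminescence after 1 h with detection reagent at ambient temperature.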
# D2 ag-2 = agonists of human D2 dopamine receptor (beta-arrestin) | P14416 | DiscoveRx PathHunter D2 beta-arrestin, luminescence, 90 min; 100% = 57 uM dopamine signal | activation, % (test concentration not listed) | actives 0.084% (n = 360,000); in the data active = activation above about 40%; inconclusive = between about 15% and that limit
#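 Agonist mode: compounds alone added to overnight-plated D2 PathHunter cells for 90 min at 37 C, with 57 uM final dopamine (EC100) defining full response. Beta-arrestin recruitment detected by chemiluminescent reagent, read after 1 h at ambient temperature.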
# Hits are given with their value; i = inactive; ? = inconclusive; nt = no result shown. Only some compounds are listed: those with a hit (about 2.4% of all), similar ones and a draw of the others.
SMILES,D2 PAM-1,D2 antagonist,B2AR arrestin,D2 ag-1,D2 PAM-2,D2 ag-2
CCOC(=O)C1CCCN(C(=O)CSc2ccccc2)C1 (stereo not drawn),i,i,i,i,i,i
COc1ccc(-c2nc(CSCC(=O)N3CCN(C)CC3)c(C)o2)cc1OC,i,40,i,i,i,i
Cc1ccc2oc(=O)c3cc(C(=O)NCCCN4CCCCCC4)sc3c2c1,i,i,i,i,i,i
COc1cc(S(=O)(=O)N2CCCCC2)ccc1NC(=O)c1ccccc1Cl,48,i,i,i,i,i
CN(C)CCNC(=O)c1nn(C)c2c1CCc1ccccc1-2,i,i,i,i,i,i
O=S(=O)(NC1CCCCC1)c1cccc2nsnc12,i,i,i,i,i,i
S=C(c1c[nH]c2ccc(Br)cc12)N1CCOCC1,i,38,i,i,i,i
CCOC(=O)C1CCCN(C(=O)c2ccc(Cl)cc2)C1 (stereo not drawn),i,i,i,i,i,i
Cc1cc(NC(=O)c2ccccc2F)nc2c1c(=O)oc1ccccc12,42,i,i,i,i,i
Oc1ccc2ccccc2c1C=Nc1ccccc1-c1nc2ccccc2[nH]1,i,41,i,i,53,i
C=CCNCCCCOc1ccccc1-c1ccccc1,i,49,i,i,i,i
Cc1ccccc1NC(=S)NC1CCN(Cc2ccccc2)CC1,i,78.4,i,i,i,i
COc1cccc(NS(=O)(=O)c2ccc(S(=O)(=O)N3CCCC3)cc2)c1,i,i,i,i,i,i
CC(C)N(Cc1nc(-c2ccccc2)no1)C(=O)CCCN1C(=O)c2ccccc2C1=O,35.3,i,i,i,i,i
CNC(=O)Cn1c(C)cc(=O)c2cccc(C)c21,nt,nt,i,nt,i,i
COC(=O)C(C)(C(=O)OC)c1ccc([N+](=O)[O-])cn1,i,i,i,i,i,i
COc1ccc(CNC(=O)c2cnc3sc(N4CCOCC4)nn3c2=O)cc1,i,nt,nt,nt,nt,nt
COc1cc(C(=O)NC(C)c2ccc(-n3ccnc3)cc2)cc(OC)c1C (stereo not drawn),31,i,i,i,i,i
CC(=O)N1CCN(CC(=O)Nc2sccc2C#N)CC1,i,i,i,i,i,i
CN(C(=O)CN1C(=O)C2C3CC(C(Br)C3Br)C2C1=O)C1CCCCC1 (stereo not drawn),i,30.8,i,i,i,i
COc1ccc(NC(=O)c2ccc(NC(=O)c3ccco3)cc2)c(OC)c1,nt,nt,i,nt,i,i
O=S(=O)(Nn1cnnc1)c1ccccc1Cl,i,30.4,i,i,i,i
O=C(CSc1nnc(-c2ccccc2)c(-c2ccccc2)n1)N1CCc2ccccc21,i,69,i,i,i,i
CN(C)S(=O)(=O)N1C(=O)c2ccccc2C1=O,i,i,i,i,i,i
Cc1ccc(S(=O)(=O)CCSc2nc(C)cc(C)c2C#N)cc1,33,i,i,i,i,i
SMILES,D2 PAM-1,D2 antagonist,B2AR arrestin,D2 ag-1,D2 PAM-2,D2 ag-2
CCCCCC(C)NC(=O)c1ccoc1C (stereo not drawn),i,40,i,i,i,i
CCOC(=O)c1c(C)oc2c1cc(O)c1ccccc12,i,i,i,i,57.7,i
CN1C(=O)/C(=C/c2ccccc2OCc2ccc(F)cc2)N(C)C1=S,i,i,i,i,i,i
COc1ccc(OC)c(CNC(=O)C2CCCN(S(=O)(=O)N3CC(C)CC(C)C3)C2)c1 (stereo not drawn),i,i,i,i,i,i
O=C(Nc1ccc(Cl)c(C(=O)N2CCOCC2)c1)c1ccccc1,52.4,i,i,i,i,i
O=C(O)c1ccccc1OC(C(=O)Nc1cc(Cl)cc(Cl)c1)c1ccccc1 (stereo not drawn),i,36.1,i,i,i,i
CN1CCN(c2nc(-c3ccccc3Cl)nc3ccccc23)CC1,i,i,i,i,i,i
O=C(NCc1cccnc1)c1ccc(COc2ccccc2Br)cc1,i,53,i,i,i,i
O=C(CN(Cc1ccco1)S(=O)(=O)c1cccs1)Nc1ccccc1C(F)(F)F,i,i,i,i,i,i
CCCn1c(=N)c(C(=O)NCc2ccco2)cc2c(=O)n3cc(C)ccc3nc21,i,nt,nt,nt,nt,nt
Cc1ccc(/C=N/NC(=O)c2cccs2)cc1[N+](=O)[O-],i,35.3,i,i,i,i
COc1ccc(Cc2c(C3CCCCC3)nc3ccc(Br)cn23)c(C)c1,nt,nt,nt,nt,i,i
COCC(C)N1C(=O)Cc2c1nc(N)c1c(N)nc(N3CCN(c4ccccc4F)CC3)c(C#N)c21 (stereo not drawn),i,i,i,i,i,i
Cc1ccc([N+](=O)[O-])c(NC(=O)COC(=O)CCNS(=O)(=O)c2cccs2)c1C,nt,nt,nt,nt,i,i
CCOC(=S)NC(=O)c1sc2ccccc2c1Cl,i,i,i,i,i,i
CCc1cc(=O)n2c([nH]c3ccccc32)c1C#N,i,i,i,nt,i,i
O=C(CCN1C(=O)c2ccccc2C1=O)NCCC1=CCCCC1,i,i,i,i,i,i
O=S(=O)(NCC(c1ccco1)N1CCCCC1)c1cccc(C(F)(F)F)c1 (stereo not drawn),i,i,i,i,i,i
Cc1ccc(NC(=O)CN2Cc3ccccc3C2=O)c(C)c1,i,nt,nt,i,nt,nt
c1ccc(Cn2nnnc2CN2CCN(Cc3ccc4c(c3)OCO4)CC2)cc1,i,i,i,i,i,i
N#Cc1c(N2CCN(C(=O)c3ccccc3)CC2)nc(-c2ccccc2)c2c1CCCC2,i,i,i,i,i,i
Cc1ccc(NC(=O)COC(=O)c2cccc3c2C(=O)c2ccccc2C3=O)c(C)c1,i,i,i,i,56,i
CCN(CC)CCNCc1ccc(-c2ccc(Cl)cc2)o1,i,33.4,i,i,i,i
Cc1cc(C)c2nc(-c3ccccn3)cc(C(=O)NCc3ccco3)c2c1,nt,nt,nt,nt,i,i
Cc1cc(OC(C)C(=O)NCC2CCC(C(=O)O)CC2)c2c(C)c(Cc3ccccc3)c(=O)oc2c1 (stereo not drawn),i,i,i,i,i,i
O=C(O)c1ccccc1S(=O)(=O)Cc1ccccc1,i,36,i,i,i,i
Cc1cccc(C)c1OCC(O)CN1CCc2ccccc2C1 (stereo not drawn),nt,nt,nt,nt,i,i
COc1ccc(N2CCN(C(=O)Nc3ccc(S(=O)(=O)N(C)C)cc3)CC2)cc1,i,41,i,i,i,i
